Results reported in PubChem BioAssay (NCATS).
A number with no mark means an inactive call. Unless noted, the call rests on the fitted dose curve. Inconclusive results are not listed. Residues, ends and D or L forms follow the SMILES beside them.

biological target: Glucocorticoid receptor (Homo sapiens) (UniProt P04150); test: GR-EFC Redistribution (AID 451); settings: CHO-K1 GR-EFC translocation, beta-gal luminescence, 2 h; further: potency means the concentration at half of the fitted maximal effect
Sequence (P04150 whole entry, looked up, the tested form may be a part): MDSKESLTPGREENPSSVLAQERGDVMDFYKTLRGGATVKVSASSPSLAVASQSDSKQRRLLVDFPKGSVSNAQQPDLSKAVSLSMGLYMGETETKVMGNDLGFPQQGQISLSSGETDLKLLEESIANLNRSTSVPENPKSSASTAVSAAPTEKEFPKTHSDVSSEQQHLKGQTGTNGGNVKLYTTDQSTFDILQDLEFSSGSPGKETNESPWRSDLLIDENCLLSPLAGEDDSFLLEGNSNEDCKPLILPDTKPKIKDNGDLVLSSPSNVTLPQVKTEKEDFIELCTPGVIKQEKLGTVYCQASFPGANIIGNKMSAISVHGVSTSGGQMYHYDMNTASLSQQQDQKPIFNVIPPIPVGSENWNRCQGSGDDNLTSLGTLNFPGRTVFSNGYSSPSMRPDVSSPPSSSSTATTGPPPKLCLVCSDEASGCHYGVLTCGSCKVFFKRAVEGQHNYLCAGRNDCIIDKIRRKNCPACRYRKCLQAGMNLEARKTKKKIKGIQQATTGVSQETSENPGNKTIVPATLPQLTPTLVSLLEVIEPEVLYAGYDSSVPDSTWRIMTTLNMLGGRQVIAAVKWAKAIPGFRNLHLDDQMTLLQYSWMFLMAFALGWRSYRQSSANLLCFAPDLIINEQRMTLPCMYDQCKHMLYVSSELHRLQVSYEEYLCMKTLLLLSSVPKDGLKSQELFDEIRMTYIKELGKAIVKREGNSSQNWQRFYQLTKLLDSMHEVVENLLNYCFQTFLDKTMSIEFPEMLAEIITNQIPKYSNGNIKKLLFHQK
How it was run: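 CHO-K1 cells stably expressing nuclear-localized β-gal enzyme acceptor and GR fused C-terminally to the enzyme donor fragment; ligand-driven nuclear translocation restores β-gal by complementation. Compounds titrated up to 46 uM final, 2 h at 37 °C; luminescence read.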

SMILES	Potency
C[C@@H](N1CCOCC1)[C@@](O)(c1ccccc1)c1ccccn1	> 9.22 µM
O=C(O)c1ccccc1C1c2ccccc2Oc2ccccc21	> 9.22 µM
C[C@@H](CS(=O)(=O)Cc1ccccc1)C(N)=O	> 9.22 µM
Nc1cccc2cc(S(=O)(=O)Nc3ccc(C(=O)O)cc3)ccc12	> 9.22 µM
Nc1c(OCC(=O)O)ccc2cc(S(=O)(=O)O)ccc12	> 9.22 µM
O=C(O)c1nn(-c2ccc(Cl)cc2)c2c1C(=O)c1ccccc1C2=O	> 9.22 µM
CN1CCCN(C)C1c1cc([N+](=O)[O-])ccc1O	> 9.22 µM
Cc1cc(Cl)ccc1OCC(=O)Nc1nc(N)nc(N)n1	> 9.22 µM
CC(=O)N[C@H](Cc1ccc(O)cc1)C(=O)O	> 9.22 µM
O=C(O)c1ccccc1C(=O)Nc1cc2c(cc1Br)-c1ccccc1C2=O	> 9.22 µM
[O-][N+]1(CC[N+]2([O-])CCCCC2)CCCCC1	> 9.22 µM
COc1ccc([C@H](O)c2ccccn2)cc1	> 9.22 µM
O=c1[nH]cc(CS(=O)(=O)Cc2c[nH]c(=O)[nH]c2=O)c(=O)[nH]1	> 9.22 µM
O=C(O)c1ccc(Nc2ccnc3cc(Cl)ccc23)cc1O	> 9.22 µM
N#CC(CC(=O)O)=C(c1ccccc1)c1ccccc1	> 9.22 µM
N[C@H]1[C@@H](C(=O)O)[C@H]2C=C[C@H]1C2	> 9.22 µM
N[C@H](CO)C(=O)NCC(=O)O (HELM PEPTIDE1{[dS].G}$$$$V2.0)	> 9.22 µM
COC(=O)CCCC(=O)O	> 9.22 µM
N#C[C@H]1CN[C@H](N)N[C@@H]1N	> 9.22 µM
NC(N)=N/N=C\c1ccc(O)c(C(=O)O)c1	> 9.22 µM

SMILES	Potency
O=C(O)CNCCc1ccccc1	> 9.22 µM
Oc1ccc(Cl)cc1C=Nc1cnc2ccccc2c1	> 9.22 µM
O=C1C2[C@@H](c3ccccc3)N[C@@H](c3ccccc3)C1[C@H](c1ccccc1)N[C@H]2c1ccccc1	> 9.22 µM
O=CN1CCN(C[C@H](O)CN2CCCCC2)CC1	> 9.22 µM
CC(=O)O[C@H]1CC[C@@]2(C)[C@@H](CC[C@H]3[C@H]2CC(=O)[C@@]2(C)[C@@H]3C[C@H]3CC(C)=CC(=O)[C@H]32)C1	> 9.22 µM
Nc1nccc(Nc2ccc(S(N)(=O)=O)cc2)n1	> 9.22 µM
COc1ccc(/C=N\NC(=O)O)cc1	> 9.22 µM
Cc1ccc(N2CCN(CCC(=O)O)CC2)cc1	> 9.22 µM
O=C(O)[C@@H]1[C@@H](C(=O)NCc2ccccn2)[C@@H]2C=C[C@@H]1O2	> 9.22 µM
O=C(O)c1ccc(C(=O)c2ccccc2)c(C(=O)O)c1	> 9.22 µM
O=C1[C@@H]2[C@@H]3C=C[C@H]([C@@H]2C(=O)N1CN1CCSCC1)[C@@H]1[C@@H]2C(=O)N(CN4CCSCC4)C(=O)[C@@H]2[C@H]31	> 9.22 µM
O=C(NCc1cccnc1)[C@@H]1[C@@H](C(=O)O)[C@H]2CC[C@@H]1O2	> 9.22 µM
CC(=O)[C@@H](C)CCO[C@@]1(C)OCC[C@@H]1C	> 9.22 µM
O=C(O)[C@@H](Cc1c[nH]c2ccccc12)C(=O)NO	> 9.22 µM
CCCCn1cnc2c(SC)ncnc21	> 9.22 µM
Cc1cc2ccc(OC(=O)c3ccc(N=C(N)N)cc3)cc2oc1=O	> 9.22 µM
O=C(O)CSc1cc(-c2ccccc2)nc2ccccc12	> 9.22 µM
O=C(O)c1ccccc1CN1CCC[C@@H](C(=O)O)C1	> 9.22 µM
NS(=O)(=O)c1ccc(NCc2cnc3ccccc3n2)cc1	> 9.22 µM

biological target: Mitogen-activated protein kinase 10 (Mus musculus) (UniProt Q61831); test: JNK3 AlphaScreen Assay (AID 530; active means well fitted curve in either direction with a large enough effect, not every such curve was filed as active;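 further: kinase came from lysate of stimulated human HepG2 cells; signal reports phosphorylation of biotinylated GST-cJun 1-79 at Ser73 with 10 µM ATP; on the % scale 0 is the no-effect control and ±100 the full control effect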); settings: JNK3 lysate, c-Jun phosphorylation; series mostly up to 11.4 µM; activity change, negative = inhibition: at the top concentration
How it was run: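 Phosphorylation of biotinylated GST-cJun(1-79) at Ser73 is measured by AlphaScreen proximity luminescence. Enzyme is JNK3 in HepG2 lysates activated with interleukin-1beta and tumor necrosis factor alpha; ATP is 10 uM final.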

SMILES	activity change, negative = inhibition
C[C@@H](N1CCOCC1)[C@@](O)(c1ccccc1)c1ccccn1	2.8%
O=C(O)c1ccccc1C1c2ccccc2Oc2ccccc21	4.5%
C[C@@H](CS(=O)(=O)Cc1ccccc1)C(N)=O	-2.56%
Nc1cccc2cc(S(=O)(=O)Nc3ccc(C(=O)O)cc3)ccc12	1.78%
Nc1c(OCC(=O)O)ccc2cc(S(=O)(=O)O)ccc12	3.34%
O=C(O)c1nn(-c2ccc(Cl)cc2)c2c1C(=O)c1ccccc1C2=O	-12.3%
CN1CCCN(C)C1c1cc([N+](=O)[O-])ccc1O	4.46%
Cc1cc(Cl)ccc1OCC(=O)Nc1nc(N)nc(N)n1	3.08%
CC(=O)N[C@H](Cc1ccc(O)cc1)C(=O)O	-1.63%
O=C(O)c1ccccc1C(=O)Nc1cc2c(cc1Br)-c1ccccc1C2=O	-2.24%
[O-][N+]1(CC[N+]2([O-])CCCCC2)CCCCC1	-2.54%
COc1ccc([C@H](O)c2ccccn2)cc1	0.391%
O=c1[nH]cc(CS(=O)(=O)Cc2c[nH]c(=O)[nH]c2=O)c(=O)[nH]1	0.791%
O=C(O)c1ccc(Nc2ccnc3cc(Cl)ccc23)cc1O	-6.65%
N#CC(CC(=O)O)=C(c1ccccc1)c1ccccc1	4.54%
N[C@H]1[C@@H](C(=O)O)[C@H]2C=C[C@H]1C2	3.76%
N[C@H](CO)C(=O)NCC(=O)O (HELM PEPTIDE1{[dS].G}$$$$V2.0)	1.39%
COC(=O)CCCC(=O)O	4.18%
N#C[C@H]1CN[C@H](N)N[C@@H]1N	33.4%
NC(N)=N/N=C\c1ccc(O)c(C(=O)O)c1	3.11%

SMILES	activity change, negative = inhibition
O=C(O)CNCCc1ccccc1	2.63%
Oc1ccc(Cl)cc1C=Nc1cnc2ccccc2c1	0.413%
O=C1C2[C@@H](c3ccccc3)N[C@@H](c3ccccc3)C1[C@H](c1ccccc1)N[C@H]2c1ccccc1	1.49%
O=CN1CCN(C[C@H](O)CN2CCCCC2)CC1	34%
CC(=O)O[C@H]1CC[C@@]2(C)[C@@H](CC[C@H]3[C@H]2CC(=O)[C@@]2(C)[C@@H]3C[C@H]3CC(C)=CC(=O)[C@H]32)C1	0.933%
Nc1nccc(Nc2ccc(S(N)(=O)=O)cc2)n1	-4.5%
COc1ccc(/C=N\NC(=O)O)cc1	5.72%
Cc1ccc(N2CCN(CCC(=O)O)CC2)cc1	5.21%
O=C(O)[C@@H]1[C@@H](C(=O)NCc2ccccn2)[C@@H]2C=C[C@@H]1O2	0.698%
O=C(O)c1ccc(C(=O)c2ccccc2)c(C(=O)O)c1	1.44%
O=C1[C@@H]2[C@@H]3C=C[C@H]([C@@H]2C(=O)N1CN1CCSCC1)[C@@H]1[C@@H]2C(=O)N(CN4CCSCC4)C(=O)[C@@H]2[C@H]31	1.55%
O=C(NCc1cccnc1)[C@@H]1[C@@H](C(=O)O)[C@H]2CC[C@@H]1O2	7.3%
CC(=O)[C@@H](C)CCO[C@@]1(C)OCC[C@@H]1C	1.24%
O=C(O)[C@@H](Cc1c[nH]c2ccccc12)C(=O)NO	-1.42%
CCCCn1cnc2c(SC)ncnc21	2.87%
Cc1cc2ccc(OC(=O)c3ccc(N=C(N)N)cc3)cc2oc1=O	6.93%
O=C(O)CSc1cc(-c2ccccc2)nc2ccccc12	-1.14%
O=C(O)c1ccccc1CN1CCC[C@@H](C(=O)O)C1	6.42%
NS(=O)(=O)c1ccc(NCc2cnc3ccccc3n2)cc1	1.25%
